This passage reports composite z-score and z-score results from PubChem BioAssay.

Active and inactive are the calls of the source. Unless noted, no rule for the calls is given here.

The subject of assay [1] is Wnt5a (protein binding on small-molecule microarray). Kind of assay: Wnt5a binders on small-molecule microarray, primary screen, biophysical, 635/667 nm fluorescence (AID 1142).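 Also: fluorescence read at 667 nm with signal to noise per printed feature.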 Particulars: 635 nm fluorescence, higher = more signal.
The nature of assay [2]: cell viability in Huh7 cells, primary screen, cytotoxicity control for HCV replication inhibitor project, CellTiter-Glo luminescence, basal, 48 h (AID 1143).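 Also: Huh7 hepatoma cells carrying a hepatitis C replication reporter with no stimulus; test concentration not given here.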 Particulars: Huh7 HCV replicon, higher = more signal, called active from +8 up or from −8 down. On the technique in general: In ATP-based viability assays light output follows the ATP content of the culture.
Assay [3] is described as follows: P. aeruginosa biofilm formation inhibitors, primary screen, PAO1 strain, BacTiter-Glo luminescence, LB-PBS (AID 1144). Particulars: 12 h, higher = more signal.
The nature of assay [4]: CREB reporter modulators without forskolin, primary screen, cell-based, PC12, CRE-LacZ reporter, unstimulated (AID 1145). Particulars: no forskolin, luminescence, 4.5 h, higher = more signal, called active from +8 up or from −8 down.
The nature of assay [5]: CREB reporter modulators under forskolin, primary screen, cell-based, PC12, CRE-LacZ reporter, forskolin-stimulated (AID 1146).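 Also: PC12 cells with 6xCRE LacZ reporter stimulated by forskolin 10 µM; beta-galactosidase reporter signal reflecting CREB driven transcription.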 Particulars: luminescence, 4.5 h, higher = more signal, called active from +8 up or from −8 down.
Assay [6] addresses Streptavidin (Streptomyces avidinii) (UniProt P22629). Put plainly: streptavidin binders on small-molecule microarray, primary screen, artefact control for SMM compound annotation, biophysical, 635/667 nm fluorescence (AID 1147).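 Also: signal reflects streptavidin binding to arrayed compounds as a control protein.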 Particulars: streptavidin binding, higher = more signal.
Assay [7] is described as follows: small-molecule binders of probe aInhba, primary screen, biochemical, small-molecule microarray, 635/667 nm fluorescence (AID 1148).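 Also: score merges 667nm spot fluorescence with signal-to-noise for antibody binding to printed compounds.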 Particulars: higher = more signal.
For assay [8], the target named is Torsin-1A (Homo sapiens) (UniProt O14656). Kind of assay: torsin A binders from cell lysate, primary screen, small-molecule microarray, wild-type, 635/667 nm (AID 1149). Particulars: COS7 hTOR1A-WT lysate, 635 nm fluorescence, higher = more signal.
Chain of Torsin-1A (Homo sapiens) (O14656 whole entry, looked up): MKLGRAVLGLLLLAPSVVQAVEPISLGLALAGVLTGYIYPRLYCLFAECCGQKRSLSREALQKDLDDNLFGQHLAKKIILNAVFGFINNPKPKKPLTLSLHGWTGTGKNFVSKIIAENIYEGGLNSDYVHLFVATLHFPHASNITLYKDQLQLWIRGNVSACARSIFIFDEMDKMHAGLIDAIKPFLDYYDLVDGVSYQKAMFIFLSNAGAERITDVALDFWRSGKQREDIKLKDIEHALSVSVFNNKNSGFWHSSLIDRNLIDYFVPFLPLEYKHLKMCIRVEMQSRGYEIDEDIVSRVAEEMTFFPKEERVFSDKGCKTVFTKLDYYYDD
For assay [9] the target is unchanged. Kind of assay: small-molecule binders of mutant TOR1A in lysate, primary screen, cell lysate, small-molecule microarray, COS7 lysate, 635/667 nm fluorescence (AID 1150).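 Also: score pools 667 nm emission and signal to noise measuring lysate protein binding.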 Particulars: COS7 hTOR1A mutant lysate, 635 nm fluorescence, higher = more signal.
For assay [10], the system named is Sonic hedgehog protein (Shh). Put plainly: small-molecule binders of Shh protein, primary screen, biochemical, small-molecule microarray, 635/667 nm fluorescence (AID 1151).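 Also: Shh protein binding to compounds spotted on small-molecule microarray slides; score combines spot fluorescence intensity with signal-to-noise across triplicate slides.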 Particulars: small-molecule microarray binding, 635 nm fluorescence; higher = more signal.

Chain of Streptavidin (Streptomyces avidinii) (P22629 whole entry, looked up): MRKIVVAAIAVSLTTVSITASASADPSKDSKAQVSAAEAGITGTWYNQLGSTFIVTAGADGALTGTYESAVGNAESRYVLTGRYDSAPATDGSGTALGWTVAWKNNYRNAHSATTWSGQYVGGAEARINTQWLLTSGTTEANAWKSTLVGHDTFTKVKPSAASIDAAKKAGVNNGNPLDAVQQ

As for `CCCC=C(CCC)[C@@H](NC(=O)Cc1ccccc1)c1ccc(C(=O)OC)cc1`, the composite z-score in assay [1] was 0.372; in assay [6], 1.68; in assay [7] it was 0.376; with Torsin-1A (Homo sapiens) [8], -0.0377; with Torsin-1A (Homo sapiens) [9], -0.414; in [10], -0.284. In addition, the z-score is -2.2 (inactive) in [2], 0.354 (inactive) in assay [3], 0.0041 (inactive) in assay [4] and 0.545 (inactive) in assay [5].
Consider `CC(C)N1CC=CC23O[C@@H]4C=CCOC(=O)[C@@H]4[C@H]2C(=O)N(CCCCCCO)[C@@H]3C1=O` (stereo not given in full), for which the composite z-score is -0.301 in assay [1]; -0.665 in assay [6]; -0.097 in assay [7]; -2.54 in the assay with Torsin-1A (Homo sapiens) [8]; -0.976 in the assay with Torsin-1A (Homo sapiens) [9]; 1.08 in [10]. Moreover, the z-score in assay [2] was -0.0015 (inactive); in assay [3], -0.839 (inactive); in assay [4] it was -0.627 (inactive); in [5], -0.421 (inactive).
Take `COCCOC(=O)N1C(=O)[C@@]2(c3cc(C#CCNC(N)=O)ccc31)[C@H](C(N)=O)[C@H]1C(=O)O[C@H](c3ccccc3)[C@H](c3ccccc3)N1[C@@H]2c1ccc(OCCO)cc1`: the composite z-score in assay [1] came to 0.601; in assay [6], 0.668; in assay [7] it was 0.0219; with Torsin-1A (Homo sapiens) [8] it was 0.532; with Torsin-1A (Homo sapiens) [9] it was 1.26; in assay [10], 1.63. Further, the z-score was 0.166 (inactive) in assay [2], 0.404 (inactive) in [3], 0.631 (inactive) in assay [4] and -0.0727 (inactive) in assay [5].
`CC(C)(C)OC(=O)CC[C@]1(C(=O)N2CCCCC2)N=C(c2ccc(OCCCO)cc2)O[C@H]1c1ccccc1CN=[N+]=[N-]`: the composite z-score in assay [1] turned out to be 1.13; in assay [6], 0.835; in assay [7], 0.927; in the assay with Torsin-1A (Homo sapiens) [8] it was 0.635; with Torsin-1A (Homo sapiens) [9] it was 1.17; in assay [10], 0.251. In addition, the z-score in assay [2] is -3.42 (inactive); in assay [3] it was -0.596 (inactive); in [4], 0.927 (inactive); in assay [5] it was -0.707 (inactive).
Regarding `CN(C)C(=O)[C@@]1(CCS(=O)(=O)c2ccccc2)N=C(c2ccc(OCCCO)cc2)O[C@H]1c1ccccc1CN=[N+]=[N-]`, the composite z-score in assay [1] was found to be 0.909; in [6], 1.13; in assay [7], 0.148; with Torsin-1A (Homo sapiens) [8], 1.07; in the assay with Torsin-1A (Homo sapiens) [9], 0.351; in assay [10], 0.159. Further, the z-score in assay [2] was -3.95 (inactive); in [3], -0.873 (inactive); in [4], -0.151 (inactive); in assay [5], -0.607 (inactive).
`COc1ccc([Si](C)(C)[C@@H]2[C@@H](CCO)O[C@]3(C(=O)N(Cc4ccc(N5C(=O)c6ccccc6Oc6ccccc65)cc4)c4ccccc43)[C@H]2C)cc1`: the composite z-score is -0.355 in assay [1]; -0.132 in assay [6]; -0.179 in assay [7]; -1.04 with Torsin-1A (Homo sapiens) [8]; -0.949 with Torsin-1A (Homo sapiens) [9]; 0.0769 in [10]. Further, the z-score in assay [2] was -7.17 (inactive); in assay [3], -0.734 (inactive); in assay [4] it was 2.5 (inactive); in assay [5] it was 0.286 (inactive).
On to `Cc1ccc(F)cc1S(=O)(=O)N[C@@H]1CCN(C(=O)c2ccc(OC(C)C)cc2)C1`, for which the composite z-score in assay [1] is 0.336; in [6], 0.224; in assay [7] it was 0.143; in the assay with Torsin-1A (Homo sapiens) [8], 0.0677; with Torsin-1A (Homo sapiens) [9] it was 0.196; in [10], 0.975. The z-score was -0.798 (inactive) in assay [2], 0.595 (inactive) in assay [3], 2.66 (inactive) in assay [4] and -0.906 (inactive) in assay [5].
For the compound `COCCCNC(=O)[C@]1(Cc2ccccc2)N=C(c2ccc(OCCCO)cc2)O[C@@H]1c1ccccc1N=[N+]=[N-]`, the composite z-score in assay [1] is 1.1; in [6] it was 0.607; in [7], -0.0136; in the assay with Torsin-1A (Homo sapiens) [8], 1.04; with Torsin-1A (Homo sapiens) [9], 1.04; in assay [10] it was -0.46. For the same compound, the z-score is -5.91 (inactive) in [2], -1.57 (inactive) in [3], 0.101 (inactive) in [4] and -0.844 (inactive) in [5].
On to `COc1ccccc1CN1C(=O)c2ccccc2[C@](Cc2ccccc2I)(C(=O)NCCN2CCOCC2)[C@@H]1c1ccc(CO)cc1`, for which the composite z-score is 0.375 in [1]; 0.593 in [6]; -0.101 in assay [7]; 0.301 with Torsin-1A (Homo sapiens) [8]; 0.504 in the assay with Torsin-1A (Homo sapiens) [9]; 1.48 in assay [10]. Also, the z-score in [2] was -4.52 (inactive); in assay [3], 0.506 (inactive); in [4], 0.648 (inactive); in [5] it was -0.746 (inactive).
In the case of `CN1C(=O)C2C=CC(C(O)C3CCCCC3)N(N(c3ccccc3)c3ccccc3)C2C1=O` (stereo not given), the composite z-score is 0.0957 in assay [1]; -0.0316 in assay [6]; 0.596 in assay [7]; -0.08 in the assay with Torsin-1A (Homo sapiens) [8]; 0.0415 with Torsin-1A (Homo sapiens) [9]; -0.298 in assay [10]. Besides, the z-score in [2] is 0.673 (inactive); in assay [3] it was 0.0683 (inactive); in [4], -0.333 (inactive); in assay [5] it was 0.355 (inactive).
Regarding `COC(=O)C(CC#Cc1ccc2c(c1)[C@]1(C(=O)N2)[C@H](C(=O)N2CCc3cc(OC)c(OC)cc3C2)[C@H]2C(=O)O[C@H](c3ccccc3)[C@H](c3ccccc3)N2[C@@H]1c1ccc(O)cc1)C(=O)OC`, the composite z-score in [1] turned out to be 0.746; in assay [6], 0.112; in assay [7], 0.263; with Torsin-1A (Homo sapiens) [8], 0.644; with Torsin-1A (Homo sapiens) [9] it was 0.694; in assay [10], 1.87. For the same compound, the z-score was -3.3 (inactive) in assay [2], -1.21 (inactive) in assay [3], 0.0384 (inactive) in assay [4] and -1.12 (inactive) in assay [5].
On to `O=C1C[C@@](C(=O)O)(c2ccc([N+](=O)[O-])cc2)[C@@H](c2ccc(CO)cc2)N1CC12CC3CC(CC(C3)C1)C2`, for which the composite z-score in assay [1] was 0.319; in assay [6], 0.791; in assay [7] it was -0.0759; with Torsin-1A (Homo sapiens) [8], 0.734; with Torsin-1A (Homo sapiens) [9], 0.949; in assay [10] it was 1.76. Moreover, the z-score in [2] is -5.13 (inactive); in assay [3], -1.03 (inactive); in assay [4], -0.322 (inactive); in assay [5] it was 0.351 (inactive).
For `COc1ccc([Si](C)(C)[C@@H]2[C@@H](CCO)O[C@]3(C(=O)N(Cc4ccccc4)c4ccc(N5C(=O)COc6ccccc65)cc43)[C@H]2C)cc1`, the composite z-score was 0.0063 in assay [1]; 0.104 in assay [6]; -0.0832 in assay [7]; -0.0843 with Torsin-1A (Homo sapiens) [8]; -0.309 with Torsin-1A (Homo sapiens) [9]; 0.693 in [10]. The z-score is -6.38 (inactive) in [2], -0.617 (inactive) in assay [3], -0.636 (inactive) in assay [4] and 0.0638 (inactive) in [5].
